Data on six compounds can be found in PubChem BioAssay (NCATS).

Assay [1] concerns the target Lysosomal acid glucosylceramidase (Homo sapiens) (UniProt P04062). Put plainly: Glucocerebrosidase-p2 (AID 348; in the data active = potency below about 10 µM; also: potency is read from the fitted curve at half-maximal effect). The note with it: purified GBA, blue fluorogenic substrate, 40 min. An outline of the steps:
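Normal human glucocerebrosidase (0.2 nM) with blue fluorogenic substrate (80 uM final) in citrate/phosphate pH 5.9 with 10mM sodium taurocholate, 0.01% tween-20; 40 min RT, NaOH/glycine stop; fluorescence Ex 365/Em 440; AC50 from a titration from 0.6 nM upwards.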

Assay [2] is described as follows: AP1 Signaling Pathway (AID 357; active = well fitted curve in either direction with a large enough effect, not every such curve was filed as active;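 also: ME-180 reporter cells stimulated with EGF at its EC50 level; % is scaled to controls: 0 for no effect and ±100 for the full control effect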). As to conditions: ME-180 AP-1-bla reporter, EGF-induced, beta-lactamase ratio, 5 h; at 7.69 µM (top of the series) unless noted. An outline of the steps:
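First, ME-180 AP-1-bla cells were cultured overnight at 37 °C in low-serum Opti-MEM. Next, titrated compounds with EC50 EGF were incubated 5 hours. Finally, CCF4 was added for 2.5 hours and the 460/530 nm ratio recorded.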

The target of assay [3] is Cytochrome P450 1A2 (Homo sapiens) (UniProt P05177). Nature of the assay: p450-cyp1a2 (AID 410; calls by dose curve; also: potency is read from the fitted curve at half-maximal effect). The note with it: recombinant CYP1A2, luciferin-ME demethylation, luminescence; series mostly up to 57 µM. An outline of the steps:
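20nM CYP1A2, 100uM Luciferin-ME (=Km), 100mM KPO4; cpd 10 min RT; +NADPH regen, 60 min RT; stop/detect 20 min; luminescence. Normalized to furafylline 57 uM = full inhibition.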

The nature of assay [4]: NFAT Signaling Pathway (AID 444; active = well fitted curve in either direction with a large enough effect, not every such curve was filed as active;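 also: carbachol stimulus at about its EC50 of 1 µM final; % is scaled to controls: 0 for no effect and ±100 for the full control effect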). The note with it: Jurkat NFAT-bla M1, carbachol, beta-lactamase ratio, 5 h; at 7.69 µM (top of the series) unless noted. The method in brief:
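Read-out: CCF4 FRET ratio (460 nm/530 nm) after 1 h RT dye loading, used for %activity and AC50 from titration series. Cells: Jurkat NFAT-β-lactamase/M1 line, treated with compound plus 1 uM carbachol for 5 h, 37 °C.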

The target in assay [5] is Glucocorticoid receptor (Homo sapiens) (UniProt P04150). Nature of the assay: GR-GFP Redistribution (AID 450;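 active = compounds whose dose series gives a full or clear partial fitted curve of increased nuclear translocation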; also: potency is read from the fitted curve at half-maximal effect). The note with it: U2OS GR-GFP nuclear translocation, laser cytometry, 2 h.
Sequence of Glucocorticoid receptor (Homo sapiens) (P04150 whole entry, looked up, the tested form may be a part): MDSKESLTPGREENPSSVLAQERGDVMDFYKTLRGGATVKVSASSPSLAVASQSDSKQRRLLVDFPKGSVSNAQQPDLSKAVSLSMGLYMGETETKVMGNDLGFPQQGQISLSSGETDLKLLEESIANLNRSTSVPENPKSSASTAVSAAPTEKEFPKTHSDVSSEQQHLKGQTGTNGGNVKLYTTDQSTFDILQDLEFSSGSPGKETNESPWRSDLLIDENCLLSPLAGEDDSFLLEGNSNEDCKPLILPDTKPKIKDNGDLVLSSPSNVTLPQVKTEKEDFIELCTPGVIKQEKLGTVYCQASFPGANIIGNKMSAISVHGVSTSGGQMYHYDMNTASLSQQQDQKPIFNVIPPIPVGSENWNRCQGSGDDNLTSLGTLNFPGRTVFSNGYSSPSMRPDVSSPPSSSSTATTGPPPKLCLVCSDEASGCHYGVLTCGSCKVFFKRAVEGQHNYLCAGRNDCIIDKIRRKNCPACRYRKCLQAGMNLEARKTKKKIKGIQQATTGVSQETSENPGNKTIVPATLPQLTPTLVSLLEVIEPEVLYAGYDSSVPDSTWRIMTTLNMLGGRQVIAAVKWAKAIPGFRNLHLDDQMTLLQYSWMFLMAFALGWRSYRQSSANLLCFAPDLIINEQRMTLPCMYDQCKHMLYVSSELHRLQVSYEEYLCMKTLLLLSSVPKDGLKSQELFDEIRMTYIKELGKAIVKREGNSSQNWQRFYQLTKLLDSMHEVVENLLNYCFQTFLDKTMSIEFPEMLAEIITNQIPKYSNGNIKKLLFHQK
Assay [6] shares this target. Nature of the assay: GR-EFC Redistribution (AID 451; calls by dose curve; also: potency is read from the fitted curve at half-maximal effect). As to conditions: CHO-K1 GR-EFC translocation, beta-gal luminescence, 2 h. An outline of the steps: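 Translocation of GR-ED fusion to nuclear EA restores b-gal, read by luminescence after 1 h room-temperature detection. Engineered CHO-K1 biosensor cells, 1,000/well, exposed 2 h at 37 C to titrations up to 46 uM final.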

For assay [7], the target named is Mitogen-activated protein kinase 10 (Mus musculus) (UniProt Q61831). Put plainly: JNK3 AlphaScreen Assay (AID 530; active = well fitted curve in either direction with a large enough effect, not every such curve was filed as active;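 also: kinase came from lysate of stimulated human HepG2 cells; signal reports phosphorylation of biotinylated GST-cJun 1-79 at Ser73 with 10 µM ATP; % is scaled to controls: 0 for no effect and ±100 for the full control effect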). The note with it: JNK3 lysate, c-Jun phosphorylation; series mostly up to 57.1 µM. An outline of the steps: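 Kinase buffer: 20 mM Tris-HCl pH 7.6, 10 mM MgCl2, 1 mM DTT, 0.1 mM Na3VO4, 0.01% Tween-20; ATP 10 uM. Substrate biotin-GST-cJun(1-79), enzyme from activated HepG2 lysates. Detection by Ser73 phospho-antibody AlphaScreen.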
On the technique in general: Alpha assays give light when donor and acceptor beads are brought close together.

For assay [8], the target named is 3',5'-cyclic-AMP phosphodiesterase 4B (Homo sapiens) (UniProt Q07343). Put plainly: qHTS Assay for Inhibitors of PDE-IV (AID 607; active = well fitted activation curve with a large enough effect in the main read-out, with a control signal flat, not every such curve was filed as active; also: % of control where 0% means no effect). The note with it: HEK293 ACTOne CNG channel cells, membrane potential fluorescence; series mostly up to 22.9 µM. The method in brief: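 HEK293 ACTOne cells with CNG channel (1000/well), endogenous PDE4; membrane potential dye, compounds up to 22.9 uM final. Fluorescence Ex 535/Em 590; RO 20-1724 (100 uM final) as reference.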
Sequence of 3',5'-cyclic-AMP phosphodiesterase 4B (Homo sapiens) (Q07343 whole entry, looked up): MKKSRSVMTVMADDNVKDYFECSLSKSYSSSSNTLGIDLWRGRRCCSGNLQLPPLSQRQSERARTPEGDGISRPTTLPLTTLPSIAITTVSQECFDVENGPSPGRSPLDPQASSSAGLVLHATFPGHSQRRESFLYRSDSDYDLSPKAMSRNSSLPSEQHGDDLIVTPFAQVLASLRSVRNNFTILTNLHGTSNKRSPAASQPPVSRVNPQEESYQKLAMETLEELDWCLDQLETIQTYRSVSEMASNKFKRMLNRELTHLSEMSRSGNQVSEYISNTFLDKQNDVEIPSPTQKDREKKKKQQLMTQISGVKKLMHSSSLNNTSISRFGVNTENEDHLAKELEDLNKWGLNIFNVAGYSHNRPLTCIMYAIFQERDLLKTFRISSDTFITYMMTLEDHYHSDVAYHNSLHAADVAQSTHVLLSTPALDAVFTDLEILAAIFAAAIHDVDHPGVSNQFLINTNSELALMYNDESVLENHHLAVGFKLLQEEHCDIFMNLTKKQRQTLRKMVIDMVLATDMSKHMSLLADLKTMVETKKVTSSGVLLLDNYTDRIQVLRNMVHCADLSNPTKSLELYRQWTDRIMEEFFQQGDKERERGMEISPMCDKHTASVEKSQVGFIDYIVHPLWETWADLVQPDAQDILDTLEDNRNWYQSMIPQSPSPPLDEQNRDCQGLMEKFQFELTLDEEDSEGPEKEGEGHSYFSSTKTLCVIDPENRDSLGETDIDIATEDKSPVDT
For orientation: Quantitative high-throughput screening tests each substance at several concentrations.

The target in assay [9] is Dual specificity protein kinase CLK4 (Homo sapiens) (UniProt Q9HAZ1). Nature of the assay: qHTS Assay for Inhibitors of CDC-like Kinase 4 (Kinase-Glo Assay) (AID 1770). Also: nearly all actives have a fitted effect of over 65% in size. Also: potency is read from the fitted curve at half-maximal effect. As to conditions: recombinant Clk4, Kinase-Glo ATP depletion luminescence; series mostly up to 66.7 µM. An outline of the steps: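 Clk4 25 nM, RS peptide 100 uM, ATP 1 uM, pH 7.5 Tris, 10 mM MgCl2, 2.5 mM DTT; 4.5 h RT; ATP depletion read by Kinase-Glo luminescence.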
Sequence of Dual specificity protein kinase CLK4 (Homo sapiens) (Q9HAZ1 whole entry, looked up): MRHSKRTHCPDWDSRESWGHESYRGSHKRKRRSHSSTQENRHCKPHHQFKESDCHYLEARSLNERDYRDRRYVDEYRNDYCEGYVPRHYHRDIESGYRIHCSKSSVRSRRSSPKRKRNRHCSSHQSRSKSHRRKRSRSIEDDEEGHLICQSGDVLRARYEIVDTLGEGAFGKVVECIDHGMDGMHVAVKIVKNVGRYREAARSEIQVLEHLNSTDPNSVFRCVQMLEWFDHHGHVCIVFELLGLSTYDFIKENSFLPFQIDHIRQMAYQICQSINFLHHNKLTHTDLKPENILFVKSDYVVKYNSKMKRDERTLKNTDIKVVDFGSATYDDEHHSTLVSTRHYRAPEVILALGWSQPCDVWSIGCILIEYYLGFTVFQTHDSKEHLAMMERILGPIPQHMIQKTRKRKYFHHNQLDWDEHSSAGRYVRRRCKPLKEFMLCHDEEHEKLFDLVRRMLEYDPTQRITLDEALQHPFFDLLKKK

Assay [10] has the same target. Nature of the assay: qHTS Assay for Inhibitors of CDC-like Kinase 4 (ADP-Glo Assay) (AID 1771). Also: nearly all actives have a fitted effect of over 70% in size. Also: potency is read from the fitted curve at half-maximal effect. The note with it: recombinant CLK4, ADP-Glo luminescence; series mostly up to 80 µM. The method in brief: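 25 nM Clk4, 100 uM RS peptide, 1 uM ATP (final); 2 mM MgCl2, 0.5 mM EGTA, 2.5 mM DTT, 0.01% Triton X-100; 1 hr RT. ADP-Glo readout: ATP depletion 45 min, conversion/luciferase 30 min, luminescence.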

Assay [11] shares this target. Put plainly: qHTS Assay for Inhibitors of CDC-like Kinase 4 (ADP-FP Assay) (AID 1795). Also: nearly all actives have a fitted effect of over 60% in size. Also: potency is read from the fitted curve at half-maximal effect. As to conditions: Transcreener ADP fluorescence polarization; series mostly up to 50 µM. An outline of the steps:
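Kinase activity was followed as ADP output, converted from fluorescence polarization with a calibration curve. Reactions ran one hour at low ATP (1 uM) with RS peptide substrate.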

In assay [12] the target is Ubiquitin carboxyl-terminal hydrolase 1 (Homo sapiens) (UniProt O94782). Put plainly: Inhibitors of USP1/UAF1: Pilot qHTS (AID 504865).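 Also: rhodamine fluorescence freed from ubiquitin-rhodamine substrate followed over time; top concentration of the series differs between compounds; % is scaled to controls: 0 for no effect and ±100 for the full control effect; nearly all actives have a fitted effect of over 35% in size.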 As to conditions: purified USP1/UAF1, Ub-rhodamine cleavage fluorescence; series mostly up to 54.9 µM. An outline of the steps: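 Enzyme-free wells gave the negative control, while test wells held 1nM USP1/UAF1 preincubated with compound for 15 min at room temperature. Ub-Rho at 150nM final started the reaction, and fluorescence at 480/540 nm was recorded kinetically.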
Sequence of Ubiquitin carboxyl-terminal hydrolase 1 (Homo sapiens) (O94782 whole entry, looked up): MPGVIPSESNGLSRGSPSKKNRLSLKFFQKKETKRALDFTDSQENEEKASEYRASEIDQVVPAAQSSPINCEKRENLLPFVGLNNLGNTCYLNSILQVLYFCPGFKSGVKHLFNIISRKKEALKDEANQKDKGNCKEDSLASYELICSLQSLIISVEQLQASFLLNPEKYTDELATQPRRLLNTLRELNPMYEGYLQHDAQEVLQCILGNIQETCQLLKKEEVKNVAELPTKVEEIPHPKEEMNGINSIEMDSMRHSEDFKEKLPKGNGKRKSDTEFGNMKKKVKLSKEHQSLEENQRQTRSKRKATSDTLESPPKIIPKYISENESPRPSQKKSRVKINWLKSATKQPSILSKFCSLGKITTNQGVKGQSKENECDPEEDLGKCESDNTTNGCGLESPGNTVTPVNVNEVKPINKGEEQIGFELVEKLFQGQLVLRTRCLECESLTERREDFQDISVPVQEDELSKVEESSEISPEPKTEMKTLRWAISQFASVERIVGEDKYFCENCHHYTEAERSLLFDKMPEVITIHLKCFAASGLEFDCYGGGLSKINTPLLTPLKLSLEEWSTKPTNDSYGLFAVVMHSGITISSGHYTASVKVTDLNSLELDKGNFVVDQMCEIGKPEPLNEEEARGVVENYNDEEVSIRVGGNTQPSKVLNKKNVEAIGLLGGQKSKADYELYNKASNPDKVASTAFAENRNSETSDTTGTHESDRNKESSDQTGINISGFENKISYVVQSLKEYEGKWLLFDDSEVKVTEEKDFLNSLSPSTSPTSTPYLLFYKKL

A short description of assay [13]: Primary qHTS for small molecule stabilizers of the endoplasmic reticulum resident proteome: Secreted ER Calcium Modulated Protein (SERCaMP) assay (AID 1508630). Also: % is scaled to controls: 0 for no effect and ±100 for the full control effect. As to conditions: SH-SY5Y GLuc-SERCaMP (Gaussia luciferase released on ER calcium loss) secretion, thapsigargin, luminescence; series mostly up to 38.4 µM. An outline of the steps:
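The SH-SY5Y reporter protocol was run at 3 concentrations up to 38.3 uM (primary) or 11 concentrations (follow-up): 16 h compound, 100 nM thapsigargin for 4 h, then extracellular luciferase luminescence.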

For assay [14], the target named is Cytochrome P450 3A4 (Homo sapiens) (UniProt P08684). Nature of the assay: qHTS Assay for Activators of Cytochrome P450 3A4 (AID 885). Also: nearly all actives have a fitted effect of over 65% in size. As to conditions: recombinant CYP3A4, Luciferin-PPXE luminescence, 60 min; series mostly up to 57.1 µM. An outline of the steps: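 Human CYP3A4 dealkylates Luciferin-PPXE to luciferin, which luciferase detection converts to light. Substrate was at its KM (25uM), buffer 200mM KPO4, reaction 60 min at RT.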
Sequence of Cytochrome P450 3A4 (Homo sapiens) (P08684 whole entry, looked up): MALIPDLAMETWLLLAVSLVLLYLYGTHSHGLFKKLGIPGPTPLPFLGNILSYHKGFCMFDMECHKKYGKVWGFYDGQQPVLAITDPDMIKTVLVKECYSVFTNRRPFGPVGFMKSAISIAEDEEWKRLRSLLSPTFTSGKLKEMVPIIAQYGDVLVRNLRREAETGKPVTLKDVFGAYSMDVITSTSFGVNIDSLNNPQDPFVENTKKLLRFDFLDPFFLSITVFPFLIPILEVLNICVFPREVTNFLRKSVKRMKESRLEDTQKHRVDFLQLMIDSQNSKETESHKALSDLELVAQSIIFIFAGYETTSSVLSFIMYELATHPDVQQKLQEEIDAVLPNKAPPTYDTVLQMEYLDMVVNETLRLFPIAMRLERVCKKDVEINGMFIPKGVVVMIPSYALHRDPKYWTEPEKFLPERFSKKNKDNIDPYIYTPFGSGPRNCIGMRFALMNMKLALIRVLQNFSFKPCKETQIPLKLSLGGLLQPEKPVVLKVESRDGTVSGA

The target is the same in assay [15]. Put plainly: qHTS Assay for Inhibitors and Substrates of Cytochrome P450 3A4 (AID 884). Also: nearly all actives have a fitted effect of over 50% in size. Also: potency is read from the fitted curve at half-maximal effect. As to conditions: recombinant CYP3A4, Luciferin-PPXE luminescence; series mostly up to 57.1 µM. An outline of the steps: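 Luminescent readout of luciferin produced by CYP3A4 (20 nM) dealkylation of Luciferin-PPXE, 25 uM (its KM). NADPH-driven reaction ran 60 min at RT after 10 min compound preincubation; data scaled to 57 uM ketoconazole as 100% inhibition.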

Assay [16] can be described thus: qHTS Assay for Identification of Small Molecule Agonists for Hypoxia Response Element Signaling Pathway (AID 914; active = well fitted activation curve with a large enough effect in the signal ratio, with a control signal flat, not every such curve was filed as active; the % refers to the signal ratio; also: potency is read from the fitted curve at half-maximal effect; as to activation: % of control where 0% means no effect). As to conditions: ME-180 HRE-bla reporter, beta-lactamase ratio, CoCl2, 17 h; activation: active compounds read high. The method in brief: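 qHTS titration; ME-180 HRE-bla cells; EC50 CoCl2 co-treatment, 17 h at 37 degrees Celsius; CCF4 dye, ex 405nm, em 460nm and 530nm; %Activity from ratio; AC50.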

Assay [17] in a line: Stat Signaling Pathway (AID 446; active = well fitted curve in either direction with a large enough effect, not every such curve was filed as active). As to conditions: ME-180 (cervical carcinoma) SIE beta-lactamase reporter, IL-6 stimulated, 5 h; at 7.69 µM (top of the series) unless noted. The method in brief: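 Normalization used AC90 stimulation (300 pM IL-6) and AC90 inhibition (125 nM pan-JAK inhibitor at 40 pM IL-6). The underlying signal is SIE-driven beta-lactamase in ME-180 cells after 5 h IL-6 exposure with compound.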

Unmarked numbers belong to inactive results. Inconclusive results are not listed. Calls of active or inactive are those of the source. Unless noted, calls follow the shape of the dose curve; as a rule, active = well fitted curve in the direction sought with a large enough effect; inconclusive = small, poorly fitted or top-dose-only effect, or another doubt; inactive = no such curve, though single readings can be large; an effect the other way counts as inactive or inconclusive. Where only a bound is given, the exact number is not on record here.

Sequence of Lysosomal acid glucosylceramidase (Homo sapiens) (P04062 whole entry, looked up): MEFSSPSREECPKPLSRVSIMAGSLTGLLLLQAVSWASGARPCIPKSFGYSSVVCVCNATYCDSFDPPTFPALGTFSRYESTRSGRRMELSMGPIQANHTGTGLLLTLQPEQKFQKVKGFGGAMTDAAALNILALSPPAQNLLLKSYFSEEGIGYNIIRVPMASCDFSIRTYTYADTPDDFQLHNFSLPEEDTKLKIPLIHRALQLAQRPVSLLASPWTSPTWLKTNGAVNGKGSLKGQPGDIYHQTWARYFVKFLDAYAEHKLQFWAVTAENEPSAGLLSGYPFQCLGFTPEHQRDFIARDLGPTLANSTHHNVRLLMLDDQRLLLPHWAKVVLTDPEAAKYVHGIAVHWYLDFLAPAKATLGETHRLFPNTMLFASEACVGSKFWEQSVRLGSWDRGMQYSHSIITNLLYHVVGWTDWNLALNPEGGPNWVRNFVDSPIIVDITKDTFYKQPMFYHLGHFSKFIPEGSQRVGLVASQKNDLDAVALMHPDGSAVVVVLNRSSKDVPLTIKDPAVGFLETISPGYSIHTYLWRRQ
Sequence of Cytochrome P450 1A2 (Homo sapiens) (P05177 whole entry, looked up): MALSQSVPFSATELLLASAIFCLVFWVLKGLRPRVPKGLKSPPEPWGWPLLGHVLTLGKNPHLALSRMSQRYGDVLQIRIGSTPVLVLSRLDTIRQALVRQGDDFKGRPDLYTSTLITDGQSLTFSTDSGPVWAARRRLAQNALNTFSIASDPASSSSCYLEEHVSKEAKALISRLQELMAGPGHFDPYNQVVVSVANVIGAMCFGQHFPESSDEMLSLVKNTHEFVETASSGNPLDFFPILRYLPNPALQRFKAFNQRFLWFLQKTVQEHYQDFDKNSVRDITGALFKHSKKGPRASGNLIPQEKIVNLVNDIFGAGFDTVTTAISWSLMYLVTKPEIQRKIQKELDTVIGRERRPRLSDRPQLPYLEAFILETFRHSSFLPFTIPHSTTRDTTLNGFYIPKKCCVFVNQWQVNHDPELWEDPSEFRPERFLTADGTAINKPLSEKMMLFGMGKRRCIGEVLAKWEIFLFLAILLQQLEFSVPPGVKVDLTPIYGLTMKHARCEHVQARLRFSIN

As for `COc1ccc(-c2nc3cnc(OC)nc3n(CCC#N)c2=O)cc1`, the Potency in assay [1] was > 11.4 µM; in [3] it was 6.31 µM (active); in assay [5] it was > 9.22 µM; in [6], > 46 µM. The activity change, negative = inhibition in [2] was -7.37%; in assay [4], -4.16%. Further, the Potency result in assay [7], in [8], in assay [9], in assay [10], in assay [11] and in [12] was “inactive” throughout. Besides, the outcome in assay [13] was inactive.

As for `COc1cccc(Cn2c(=O)c(-c3cccs3)nc3cnc(OCc4ccccc4)nc32)c1`, the Potency was > 11.4 µM in assay [1], 1.58 µM (active) in assay [3], > 9.22 µM in assay [5] and > 46 µM in assay [6]. Also, the activity change, negative = inhibition was 27.9% in assay [2] and 3.84% in assay [4]. Moreover, the Potency entry in assay [7], in assay [8], in assay [14], in [9], in [10] and in assay [11] was “inactive” throughout. For the same compound, the Potency result in [12] is “inactive”. Also, the outcome in [13] was inactive.

On to `Cn1c(=O)c(-c2ccc(F)cc2)nc2cnc(N3CCOCC3)nc21`, for which the Potency in assay [1] was > 11.4 µM; in assay [3], 2.51 µM (active); in [5] it was > 9.22 µM; in assay [6], > 46 µM; in assay [16], 2.51 µM (active). The activity change, negative = inhibition in assay [2] was 14.8%; in assay [4], 24.2%. For the same compound, the Potency result in [7], in assay [8], in [15], in assay [9], in assay [10] and in [11] was “inactive” throughout. Moreover, the Potency result in assay [12] is “inactive”. In [13], the outcome was inactive.

In the case of `Cc1ccccc1-c1ccc2ncnc(NCc3cccs3)c2c1`, the Potency in assay [1] was > 11.4 µM; in assay [3] it was 2.51 µM (active); in assay [5], > 46 µM; in assay [6], > 46 µM; in [15], 3.98 µM (active); in assay [9] it was 3.98 µM (active). Further, the Potency in assay [10] and in assay [11] was 3.55 µM (active) in each case. The activity change, negative = inhibition in assay [2] is -9.99%; in assay [4], -15.8%. Besides, the activity, negative = inhibition in assay [17] was -13.1%. Moreover, the Potency entry in assay [7] and in [14] was “inactive” in each case. In addition, in assay [16], the activation was 2.83%. Moreover, the result in assay [13] was inactive.

For the compound `COc1ccccc1-c1cncnc1NCc1cnc(C)cn1`, the Potency in assay [1] was > 11.4 µM; in assay [3], 20 µM (active); in assay [15], 1.26 µM (active). For the same compound, the activity change, negative = inhibition is -7.64% in assay [2] and 2.58% in assay [4]. Further, the activity, negative = inhibition in assay [17] is 4.26%. The Potency entry in assay [7], in [8], in assay [14], in assay [9], in assay [10] and in assay [11] was “inactive” each time. Moreover, the Potency entry in assay [12] is “inactive”. Also, the outcome in assay [13] was inactive.

Consider `O=c1c(-c2ccc(F)cc2)nc2cnc(N3CCOCC3)nc2n1CCc1ccccc1`, for which the Potency in [1] is > 11.4 µM; in assay [3], 25.1 µM (active); in [5], > 9.22 µM; in [6], > 46 µM; in assay [16] it was 0.501 µM (active). For the same compound, the activity change, negative = inhibition in assay [2] is 79.3% [activator] (active); in assay [4], 103% [activator] (active). The Potency entry in assay [8], in assay [9], in [10], in [11] and in [12] was “inactive” in each case. Besides, in [13], the result was inactive.
